Assay outcomes as filed in PubChem BioAssay.
eIF4E-4G inh: inhibitors of eIF4E and eIF4G interaction in translation initiation; P63073+Q04637; TR-FRET eIF4E-eIF4GI(517-606) binding, 2 h; inhibition, % at 21.7 µM; hit rate 0.37% among 220,000; AID 782
Mcl1 Bid PPI: disrupts binding of human Mcl-1 to Bid peptide; Q07820; TR-FRET Mcl-1/Bid-Dy647 peptide binding, 1536-well; inhibition, % at 21.7 µM; hit rate 0.97% among 220,000; AID 1021;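 active means compounds that cut the binding signal by more than half at the single screening dose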;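 further: His-tagged Mcl-1 with europium anti-His antibody binding Bid BH3 peptide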
14-3-3 Bad inh: disrupts binding of bovine 14-3-3 zeta to phospho-Bad peptide; AID 781; TR-FRET 14-3-3zeta/Dy647-pBad peptide displacement, 1 h; hit rate 0.71% among 220,000; inhibition, % at 21.7 µM;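 active means inhibition above about 70%, limit read from the data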
Mcl-1 Bim block: inhibitors of Bim-Mcl-1 interaction, human; Bead-based flow cytometry, Bim peptide-Mcl-1 binding; hit rate 0.1% among 190,000; inhibition, % at 10 µM; Q07820; AID 1009; in the data active means inhibition above about 40%
NCF1 inh: blocks human p47phox regulatory protein of NADPH oxidases; P14598; p47phox/p22phox peptide binding, fluorescence polarization, 2 h; AID 1274; inhibition, % at 24.7 µM; hit rate 0.53% among 220,000
Mcl1-Noxa inh: disrupts binding of human Mcl-1 to Noxa peptide; TR-FRET Mcl-1/Noxa peptide binding, 2 h; inhibition, % at 21.7 µM; Q07820; hit rate 1.5% among 220,000;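 active means compounds that cut the protein-peptide binding signal by more than 50% relative to plate controls in a single-dose test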;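 further: His-tagged Mcl-1 with rhodamine Noxa BH3 peptide and terbium anti-His antibody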
Hits are given with their value; 0 = inactive; - = no result shown; + = active, no number; ! = not active in a repeat; [ ] = remark or other dose. The list is not random: actives were taken first. Their share in the collection is about 3.4%.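 How the source made its calls, unless noted: active means inhibition above about 30% (limit read from the data); inactive means the rest.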

SMILES	eIF4E-4G inh	Mcl1 Bid PPI	14-3-3 Bad inh	Mcl-1 Bim block	NCF1 inh	Mcl1-Noxa inh
COc1ccc(CCCc2nnc(SCC(=O)Nc3ccc(OC)cc3)o2)cc1	0	0	0	0	0	0
COc1ccc(S(=O)(=O)N(CC(=O)NC2CC2)C2CCCCC2)cc1Cl	0	0	0	0	0	0
CCN1/C(=C/c2cc[n+](C)cc2)C=Cc2cc(C)ccc21	0	0	0	0	0	56.0
CCC(C)c1ccc(NC(=S)NC(C)C2CCCO2)cc1 (stereo not given)	0	0	0	0	-	0
CCN1CCCC1CNC(=O)C(=O)NC(C)c1ccccc1 (stereo not given)	0	0	0	0	0	0
COc1cc(C(=O)NCCOc2ccc(F)cc2)c(Br)c(OC)c1OC	0	0	0	0	0	0
O=[N+]([O-])c1cccc(N/N=C/c2cccc(O)c2O)c1	0	0	0	0	0	67
CCOCCCNC(=O)C(NC(=O)c1ccc(NC(C)=O)cc1)c1ccccc1 (stereo not given)	0	0	73	0	0	0
O=C(c1cccc(Cl)c1)N1CCN(Cc2ccccc2F)CC1	0	69	84	0	0	0
CCc1nnc(NC(=O)Cc2ccc(OCc3c(C)noc3C)cc2)s1	64.8	0	0	0	0	0
OC1(c2cccnc2)CCN(Cc2nnnn2C2CCCCC2)CC1	0	52	84	0	0	0
O=C(COc1ccccc1)Nc1sc2c(c1C(=O)NCc1cccnc1)CCCC2	0	59	0	0	0	0
c1ccc2[nH]c(-c3ccnc4ccccc34)nc2c1	49.1![fluorescence artefact?]	0	0	0	+!	0
COc1cccc(NC(=S)NCCc2ccccn2)c1	0	0	0	0	0	0
Cn1nc(C(C)(C)C)cc1C(=O)Sc1cccc(Br)c1	0	0	0	-	0	0
C[C@@H]1O[C@@H](Oc2c(-c3cc(O)c(O)c(O)c3)oc3cc(O)cc(O)c3c2=O)[C@H](O)[C@H](O)[C@H]1O	0	0	0	0	0	54.3
CCCC(c1nnnn1C1CCCC1)N1CCN(c2ccccc2F)CC1 (stereo not given)	0	0	81	0	0	0
COc1ccc(CC(=O)n2nc(-c3ccccc3)nc2NCc2ccco2)cc1	0	0	78	0	0	0
COC(=O)Cc1[nH]n(-c2ccccc2)c(=O)c1C=Nc1ccc(C)cc1	0	0	0	-	0	0
Cn1cc(Cl)c(C(=O)Nc2nc3ccc([N+](=O)[O-])cc3s2)n1	0	52.4	0	0	0	61.5
OCCN1CCN(C(c2cccs2)c2ccc3cccnc3c2O)CC1 (stereo not given)	46[fluorescence artefact?]	82	0	0	0	95
COc1cc(/C=N/NC(=O)c2cncc(Br)c2)ccc1OC(=O)c1ccc2c(c1)OCO2	0	0	0	0	0	0
OCC1(Cc2ccccc2)CCN(C2CCN(c3ccc(F)c(F)c3)CC2)CC1	0	0	0	0	0	0
OCCC1CN(Cc2cnc(-c3ccc(Cl)cc3)nc2)CCN1C1CCCC1 (stereo not given)	0	0	0	-	0	0
C/C(=C\c1ccccc1)C(=O)NCc1ccco1	0	0	0	0	0	0
SMILES	eIF4E-4G inh	Mcl1 Bid PPI	14-3-3 Bad inh	Mcl-1 Bim block	NCF1 inh	Mcl1-Noxa inh
Cc1ccc(CNC(=O)CCc2nc(-c3cccs3)no2)cc1	0	0	0	0	200	0
Cc1ccc(Nc2nc3ccccc3nc2-n2nc(C)cc2C)cc1	52	0	0	0	0	0
O=C(NCc1ccccc1)C(=O)Nc1nc(C23CC4CC(CC(C4)C2)C3)cs1	0	0	0	83	0	0
CN(C)Cc1cc(O)c(CN(C)C)cc1O	0	0	0	-	37	60
N#CC1=C2N=C(N)c3ccccc3N2C2=C(C(=O)CCC2)C1c1ccc(F)cc1 (stereo not given)	94	0	0	-	0	0
CCOC(=O)c1sc2nc3c(SCC(=O)O)cc(C(=O)c4ccccc4O)cn3c(=O)c2c1C	0	0	0	0	0	66
O=C(Nc1ccc(S(=O)(=O)Nc2ncccn2)cc1)c1cccc(S(=O)(=O)N2CCOCC2)c1	0	0	0	-	0	0
Cc1ccc(C2=NC(=O)/C(=C/c3cc(O)c(O)c(Br)c3)S2)cc1	0	0	0	0	0	95
CC1=NN(C(=O)CCc2ccccc2)C(O)(c2ccncc2)C1 (stereo not given)	0	0	0	0	0	0
COc1cc2cccc(OC)c(=O)c2c(O)c1OC	0	0	0	0	0	0
C#CCOCCOCCOCCNc1nc(N2CCN(C(=O)[C@H](CCCCN)n3cc([C@@H](N)CC(C)C)nn3)CC2)nc(N2CCN(C(=O)[C@H](Cc3cc4ccccc4[nH]3)n3cc([C@@H](N)Cc4ccc(O)cc4)nn3)CC2)n1	0	59.9	0	0	-	0
CC(C)(C)c1ccc(NC(=O)Nc2ccc3ccccc3n2)cc1	0	0	0	-	0	0
CN(C)CC(O)CN(c1ccccc1)c1ccccc1 (stereo not given)	0	98	0	-	0	0
COc1cc(/C=C(\C#N)c2nc3ccc(C)cc3[nH]2)c([N+](=O)[O-])cc1OC	0	0	0	0	0	0
CCOc1ccc(S(=O)(=O)NC(Cc2cnc[nH]2)C(=O)O)cc1 (stereo not given)	0	0	0	0	0	0
CCN(CC)CCN1C(=O)C(=O)/C(=C(/O)c2c(C)[nH]c(C(=O)OC)c2C)C1c1ccc(C)o1 (stereo not given)	0	0	0	-	0	0
Oc1ccccc1C(Nc1nccs1)c1ccc2cccnc2c1O (stereo not given)	0	0	0	-	0	0
COc1cccc(CNc2ncn[nH]2)c1OCc1ccc(F)cc1	0	0	0	0	0	0
COc1ccc(OCCC(=O)OCC(=O)NCc2ccco2)cc1	0	0	0	0	0	0
Nc1[nH][nH]c(=O)c1N=Nc1cccc(Cl)c1	0	0	0	0	0	0
CC(=O)c1cnc(N(C)C)s1	0	0	0	0	0	0
C=CCSc1nc(-c2ccc(OC)cc2)c(C#N)c(=O)n1CC=C	89	0	0	0	0	0
CCN1CCN(C(c2cccs2)C(C)NC(=O)c2cccc(OC)c2OC)CC1 (stereo not given)	0	0	0	0	0	52
COc1cc(OC)cc(C(=O)/C=C2\Sc3ccccc3N2C)c1	0	0	0	0	0	0
Clc1ccccc1-c1nc2ccccc2[nH]1	0	76.9	0	-	0	0
SMILES	eIF4E-4G inh	Mcl1 Bid PPI	14-3-3 Bad inh	Mcl-1 Bim block	NCF1 inh	Mcl1-Noxa inh
CN(Cc1cccs1)C(=O)Cn1cnc2ccccc2c1=O	0	0	0	0	0	0
O=C(O)C(Cc1ccccc1-c1ccccc1)C(=O)O	0	0	0	-	0	0
COC(=O)C1CCN(C(=O)c2cc3c(=O)n4cccc(C)c4nc3n2Cc2ccccc2)CC1	0	0	0	-	0	0
CC(=O)NC1(C(=O)O)CCCC1	0	0	0	-	0	0
CCCNC(=O)c1ccc(Cn2c(=S)[nH]c3c([nH]c4ccc(OC)cc43)c2=O)cc1	0	0	0	0	0	60
Cc1[nH]c2ccccc2c1C(=O)CSC(=S)N1CCOCC1	0	0	0	-	0	0
Cc1ccc2c(CC(=O)OCc3cc(=O)n4c(n3)sc3ccccc34)coc2c1	0	0	0	0	0	0
